Hit rate of the full screen: of about 2,100 compounds, about 670 (32%) were called active. Inconclusive results (about 50%) are left out. The list shows a part of the results. A number with no mark means an inactive call. Calls come from the whole dose curve; as a rule, active = well fitted inhibition curve with a large enough effect; inconclusive = small, poorly fitted or top-dose-only effect; inactive = no such curve, though single readings can be large or run the other way.
% is set by controls: 0 for no effect and ±100 for the full control effect; potency is the fitted concentration of half-maximal effect.

The nature of the test: CMV-Luciferase Counterscreen for Inhibitors of ATXN expression. Note: nearly all actives have a fitted effect of over 55% in size. To be noted: HEK-293 CMV-luciferase reporter, luminescence, 24 h; series mostly up to 57.5 µM; activity change, negative = inhibition: at the top concentration. Background: The purpose of a counterscreen is to sort out artefacts and off-target activity.
On to `CN(C)CCNC(=O)c1cccc2[nH]c(-c3ccncc3)nc12`, for which the activity change, negative = inhibition is -19.8% [at 11.4 µM].

In the case of `O=[N+]([O-])c1cc(CN2CCN(c3ccccc3)CC2)c(O)c2ncccc12`, the Potency was 7.94 µM (active).

In the case of `Cn1nccc1C(=O)N1CCCC(C(=O)c2cccc3ccccc23)C1` (stereo unspecified), the “activity change, negative = inhibition” value is -16.4%.

On to `Cc1ccc(C(=O)O)cc1N1C(=O)c2cccc3c([N+](=O)[O-])ccc(c23)C1=O`, for which the “activity change, negative = inhibition” value is 4.18%.

On to `COc1cccc(C(NC(C)=O)c2ccc3cccnc3c2O)c1` (stereo unspecified), for which the Potency is 2.82 µM (active).

Consider `Cc1ccnc(NC(=O)CCCc2c[nH]c3ccccc23)c1`, for which the activity change, negative = inhibition was 484% [at 11.4 µM].

Take `Cc1cc(OCc2nc(N)nc(N)c2-c2ccc(Cl)c(Cl)c2)ccc1[N+](=O)[O-]`: the Potency is 0.316 µM (active).

In the case of `CCOc1ccc(NC(=O)Nc2nnc(CC(=O)NCc3ccccc3)s2)cc1`, the “activity change, negative = inhibition” value was -1.51%.

Consider `N#Cc1cc2c(=O)n3ccccc3nc2n(-c2ccccc2Cl)c1=O`, for which the “activity change, negative = inhibition” value is -3.29%.

As for `S=C(Nc1ccccc1)Nc1ccc(OCc2ccc(Cl)cc2Cl)cc1`, the Potency is 3.55 µM (active).

For `NC(Cc1ccc(C(F)(F)F)cc1)c1csc(Nc2ccc(C(=O)NCc3ccco3)cn2)n1` (stereo unspecified), the activity change, negative = inhibition was -23.4% [at 11.4 µM].

In the case of `Cc1cc(N/N=C\c2ccc(Br)cc2)nc(-n2nc(C)cc2C)n1`, the “activity change, negative = inhibition” value was 1.75%.

Take `O=C(CN1C(=O)c2ccccc2S1(=O)=O)c1ccc(Cl)cc1Cl`: the Potency is 1 µM (active).

On to `Cc1ccc(SCCC(=O)N/N=C/c2ccccc2O)cc1`, for which the Potency was 1.78 µM (active).

For the compound `CN(C)CCNc1ncnc2c1sc1nc(N3CCCC3)c3c(c12)CC(C)(C)OC3`, the “activity change, negative = inhibition” value was 42.2%.

On to `CN(C)S(=O)(=O)c1cccc(N2C(=O)CC3(CCCCC3)CC2=O)c1`, for which the activity change, negative = inhibition was -19.6% [at 11.4 µM].

Take `O=C1C=C(Nc2ccccc2O)c2ccccc2C1=O`: the Potency is 10 µM (active).

As for `CC[C@@H]1C(c2cccc(Cl)c2)=NN(c2ccc(Br)cc2)[C@H]1C(=O)N1CCOC1=O`, the “activity change, negative = inhibition” value is 3.07%.

In the case of `Oc1cccc(C(Nc2nccs2)c2ccc3cccnc3c2O)c1` (stereo unspecified), the Potency was 2.82 µM (active).

Consider `Cc1cc(N/N=C/c2ccccc2[N+](=O)[O-])nc(-n2nc(C)cc2C)n1`, for which the Potency was 7.08 µM (active).

With `CC(Oc1ccc(F)cc1)C(=O)Nc1nc(-c2ccccn2)cs1` (stereo unspecified), the Potency is 2.51 µM (active).

Take `C/C(=N\OCC(=O)N/N=C/c1ccccc1O)c1cccs1`: the Potency is 12.6 µM (active).

Consider `Oc1c(Cl)cc(Cl)cc1/C=N/Nc1ncc(Br)cn1`, for which the Potency is 2 µM (active).

As for `Cc1ccc(NC(=O)CCC(=O)c2cc(C)sc2C)nc1`, the “activity change, negative = inhibition” value was 301%.

In the case of `C[C@@H]1C[C@@H]2O[C@H]2/C=C\C=C\C(=O)Cc2c(Cl)c(O)cc(O)c2C(=O)O1`, the activity change, negative = inhibition is 25.3% [at 11.4 µM].

On to `O=C(CNC(=O)c1ccccc1F)N/N=C/c1cc(Br)ccc1OC(=O)/C=C/c1ccco1`, for which the Potency is 12.6 µM (active).

In the case of `N=c1c2c(n(Cc3ccc(Br)cc3)c3c1CCC3)CCCC2`, the Potency is 0.501 µM (active).

With `O=C(NC1C=CS(=O)(=O)C1)c1sc2ccccc2c1Cl` (stereo unspecified), the activity change, negative = inhibition was -11.1% [at 11.4 µM].

Turning to `C=CS(=O)(=O)c1c2cc(OC)ccc2nc2ccc(OC)cc12`, the “activity change, negative = inhibition” value is -18.3%.

Regarding `OC1(c2ccc(Cl)cc2)CCN(Cc2c[nH]c3ccccc23)CC1`, the activity change, negative = inhibition is -23.5% [at 11.4 µM].

Consider `OCCNc1c2ccccc2nc2ccccc12`, for which the Potency was 20 µM (active).

For the compound `Cc1ccc(Nc2c(-c3ccccn3)nc3cccc(C)n23)cc1`, the Potency was 3.55 µM (active).

Turning to `OCCN(Cc1ccccc1)CC(O)COc1ccc(-c2ccccc2)cc1` (stereo unspecified), the “activity change, negative = inhibition” value was -22.7%.

Turning to `S=C(NCc1cccnc1)Nc1ccc(Oc2ccc(Cl)cc2)cc1`, the Potency was 10 µM (active).

As for `O=C1Nc2c(Br)cc(Br)c3cccc1c23`, the “activity change, negative = inhibition” value was -4.4%.

`CS(=O)(=O)N1CCC(Oc2cccc(C(=O)NCCCC3CCCC3)c2)CC1`: the Potency was 14.1 µM (active).

On to `CCN1CCN(C2=C(NS(=O)(=O)c3ccc(C)cc3)C(=O)c3ccccc3C2=O)CC1`, for which the Potency is 3.55 µM (active).

As for `CCOc1ccccc1NC(=O)N1CCC(c2nc3ccccc3[nH]2)CC1`, the activity change, negative = inhibition is 28.9% [at 11.4 µM].

In the case of `CCCCc1ccc(NC(=O)N2CCN(c3cc(C)nc4ccccc34)CC2)c(C)c1`, the Potency is 12.6 µM (active).

Regarding `Nc1ccn([C@@H]2O[C@H](CO)[C@@H](O)C2O)c(=O)n1` (stereo partly specified), the Potency is 2.51 µM (active).

With `Cc1nn(-c2ccccn2)c2c1C(=O)CC(C)(C)C2N=[N+]=[N-]` (stereo unspecified), the activity change, negative = inhibition is -24.8% [at 11.4 µM].

On to `COc1cccc(-c2cc3nc(-c4ccccc4)cc(N4CCN(C(=O)c5ccoc5)CC4)n3n2)c1`, for which the Potency is 3.16 µM (active).

`CCOC(=O)c1c(NC(=O)COC(=O)c2ccccc2NC)sc(C(=O)N(C)C)c1C`: the activity change, negative = inhibition was -21.4% [at 11.4 µM].

As for `O=C(NCc1ccccc1)C1=C[C@@H](c2csc3ccccc23)C[C@@H](OCCCCO)O1`, the Potency was 3.55 µM (active).

For `Cc1ccc(/C=C2\SC(=S)N(CCCC(=O)Nc3ccccc3C(=O)O)C2=O)cc1`, the Potency is 2 µM (active).

As to `CCn1cc(C(=O)NCc2cccc(F)c2)c(=O)c2cc(F)c(N3CCN(C(=O)c4ccco4)CC3)cc21`, the Potency was 15.8 µM (active).

Take `Cn1c(/C=C/c2ccc(Cl)cc2)c([N+](=O)[O-])c(=O)n(C)c1=O`: the Potency is 31.6 µM (active).

Regarding `COc1cc(C(=O)Oc2cccc(Nc3ncnc4ccccc34)c2)cc(OC)c1OC`, the Potency is 3.98 µM (active).

With `N#C/C(=C\Nc1ccc2cn[nH]c2c1)c1nc(-c2ccc(Cl)cc2)cs1`, the activity change, negative = inhibition was 11% [at 11.4 µM].

Regarding `CCN(CC)CCC(=O)Nc1cccc2c1C(=O)c1ccccc1C2=O`, the activity change, negative = inhibition was -4.68% [at 11.4 µM].

With `COc1cc(C=CC(=O)c2cc(OC)c(OC)c(OC)c2)cc(OC)c1OC`, the Potency was 12.6 µM (active).

As for `Cc1ccc(C)c(N2CCN(C(=O)C34CC5CC(C3)CC(n3nnc(C)n3)(C5)C4)CC2)c1`, the Potency is 11.2 µM (active).

For the compound `Cc1ccc(-c2cc(C(=O)NCCCN3CCOCC3)no2)cc1`, the Potency was 8.91 µM (active).

For the compound `CCCC(=O)NC(c1ccc(C)cc1)c1ccc2cccnc2c1O` (stereo unspecified), the Potency was 2 µM (active).

`CCOC(=O)c1c(SCCN2CCCCC2)n(-c2ccccc2)c(=S)n(-c2ccccc2)c1=O`: the Potency was 22.4 µM (active).

Consider `Cc1ccc(CN2CC(C(=O)Nc3ncc(C)s3)CC2=O)cc1` (stereo unspecified), for which the activity change, negative = inhibition was 242% [at 11.4 µM].
